# Data published in PubChem BioAssay.
# Activity calls are given as the source filed them.
# Assays:
# Albumin (Bos taurus) = Albumin (Bos taurus) (UniProt P02769); experiment: compounds binding labelled BSA control protein – biochemical, small-molecule microarray, Alexa647 label, 635/667 nm fluorescence, artefact control for SMM control protein annotation, profiling panel (AID 1118); conditions: BSA-A647 binding, fluorescence 635 nm, higher = more signal;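 further: score merges 667 nm emission intensity and signal-to-noise per printed compound spot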
# [1] = probe aXIP binding to arrayed compounds – biochemical, NeuroSMM set, 635/667 nm fluorescence, primary screen (AID 1119); conditions: small-molecule microarray, higher = more signal, called active from +8 up or from −8 down;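 further: probe is the protein aXip251-270 applied at 1 µg/mL to compound-printed slides; binding of probe to printed compounds measured as 667 nm fluorescence plus signal to noise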
# [2] = probe aNOTCH3 binding on compound microarray – biochemical, small-molecule microarray, 635/667 nm fluorescence, primary screen (AID 1120); conditions: higher = more signal;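 further: probe is a biotin-tagged antibody raised against NOTCH3 rather than NOTCH3 protein; score merges spot fluorescence near 667 nm with spot signal to noise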
# [3] = probe aNOTCH2 binding on compound microarray – biochemical, small-molecule microarray, 635/667 nm fluorescence, primary screen (AID 1121); conditions: higher = more signal;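 further: score merges feature fluorescence read at 667 nm with its signal to noise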
# [4] = molecular target: Carbonic anhydrase 2 (Homo sapiens) (UniProt P00918); experiment: compounds binding carbonic anhydrase 2 – biochemical, small-molecule microarray, Alexa647-labelled CAII, profiling panel (AID 1122); conditions: CAII-A647 binding fluorescence, higher = more signal
# [5] = COS7 lysate on small-molecule microarray, probe aHis, 635 nm (AID 1123); conditions: COS7 cell lysate, fluorescence, higher = more signal;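 further: z-score combines 667nm fluorescence intensity with signal-to-noise per printed compound spot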
# [6] = probe aLAP1 signal on lysate-treated microarray – cell lysate, small-molecule microarray, COS7 lysate, primary screen (AID 1124); conditions: probe aLAP1, fluorescence, higher = more signal;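 further: lysate comes from COS7 cells expressing LAP1 and is applied at 0.3 µg/mL; score merges spot fluorescence near 667 nm with signal-to-noise over triplicate slides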
# Sam68 (KHDRBS1) = experiment: compounds binding KHDRBS1 protein – biochemical, small-molecule microarray, 635 nm fluorescence, primary screen (AID 1125); conditions: higher = more signal;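 further: score merges 667 nm channel intensity with signal to noise over triplicate slides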
# [7] = tested on: Chordin-like protein 2 (CHRDL2); experiment: compounds binding chordin-like 2 – biochemical, small-molecule microarray, 635 nm fluorescence, primary screen (AID 1126); conditions: fluorescence 635 nm, higher = more signal;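 further: printed compound slides probed with Chrdl2 protein at 4 µg/mL for 1 h at 4 C; score merges 667 nm emission intensity with signal to noise over three replicate slides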
# [8] = molecular target: Concanavalin-A (Canavalia ensiformis) (UniProt P02866); experiment: compounds binding concanavalin A lectin – biochemical, small-molecule microarray, Alexa647 label, 635 nm, artefact control for SMM control protein annotation, primary screen (AID 1127); conditions: ConA-A647 binding fluorescence, higher = more signal;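 further: z combines 667 nm emission intensity with signal-to-noise across three replicate slides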
# [9] = compounds binding Alexa647 anti-His antibody – biochemical, small-molecule microarray, 635 nm fluorescence, artefact control for SMM control protein annotation, primary screen (AID 1128); conditions: higher = more signal;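 further: score merges feature fluorescence with signal-to-noise for each printed compound spot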
# [10] = tested on: Human papillomavirus type 1a E7 protein (residues 1-88); experiment: HPV1a E7 small-molecule binders, primary screen, biochemical, small-molecule microarray, residues 1-88, 635 nm (AID 1129); conditions: small-molecule microarray binding, fluorescence 635 nm; higher = more signal
# [11] = molecular target: Focal adhesion kinase 1 (Homo sapiens) (UniProt Q05397); experiment: PTK2 protein binding on printed compound slides – biochemical, small-molecule microarray, 635/667 nm fluorescence, BSA, DTT, primary screen (AID 1130); conditions: 635 nm fluorescence, higher = more signal;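 further: composite of spot emission at 667 nm and signal to noise over triplicate slides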
# [12] = tested on: Fibrinogen (Alexa647-labelled); experiment: Alexa647-fibrinogen binding to printed small molecules – biochemical, small-molecule microarray, 635/667 nm fluorescence, artefact control for SMM control-protein annotation, profiling panel (AID 1131); conditions: fibrinogen-A647 binding fluorescence, higher = more signal;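 further: z-score merges 667 nm fluorescence with per-spot signal-to-noise over triplicate slides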
# [13] = molecular target: Follistatin (Homo sapiens) (UniProt P19883); experiment: FST protein binding to printed compounds – biochemical, small-molecule microarray, 635/667 nm fluorescence, primary screen (AID 1132); conditions: 635 nm fluorescence, higher = more signal
# [14] = molecular target: Fibroblast growth factor 2 (Homo sapiens) (UniProt P09038); experiment: basic fibroblast growth factor binding to printed compounds – biochemical, small-molecule microarray, 635/667 nm fluorescence, primary screen (AID 1133); conditions: FGF2, fluorescence 635/667, higher = more signal
# [15] = JC-1 mitochondrial potential readout, lung cancer cells – cell-based, A549, JC-1 fluorescence, basal, 24 h, 100 nL, profiling panel (AID 1138); conditions: higher = more signal;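 further: A549 lung adenocarcinoma cells under basal conditions with no added stimulus; test concentration not given here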
# Lefty1 = Lefty1 protein binding to printed compounds – biochemical, small-molecule microarray, 635/667 nm fluorescence, primary screen (AID 1139); conditions: fluorescence 635/667, higher = more signal
# [16] = tested on: wheat germ agglutinin (Triticum aestivum), Alexa647-labelled; experiment: Alexa647-WGA lectin binding to printed small molecules – biochemical, small-molecule microarray, 635/667 nm fluorescence, artefact control for SMM control-protein annotation, profiling panel (AID 1140); conditions: WGA-A647 binding, 635 nm fluorescence, higher = more signal;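 further: score merges 667 nm feature emission with signal to noise over triplicate slides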
# [17] = molecular target: Luciferin 4-monooxygenase (Photinus pyralis) (UniProt P08659); experiment: inhibition of purified Photinus pyralis luciferase – biochemical, luminescence, purified enzyme, 2006 set, primary screen (AID 1141); conditions: purified firefly luciferase, SteadyGlo luminescence, 30 min; higher = more signal, called active from +8 up or from −8 down;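 further: cell-free assay with purified firefly luciferase at 100 ng per well in PBS; test concentration not given here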
# Chain of Luciferin 4-monooxygenase (Photinus pyralis) (P08659 whole entry, looked up): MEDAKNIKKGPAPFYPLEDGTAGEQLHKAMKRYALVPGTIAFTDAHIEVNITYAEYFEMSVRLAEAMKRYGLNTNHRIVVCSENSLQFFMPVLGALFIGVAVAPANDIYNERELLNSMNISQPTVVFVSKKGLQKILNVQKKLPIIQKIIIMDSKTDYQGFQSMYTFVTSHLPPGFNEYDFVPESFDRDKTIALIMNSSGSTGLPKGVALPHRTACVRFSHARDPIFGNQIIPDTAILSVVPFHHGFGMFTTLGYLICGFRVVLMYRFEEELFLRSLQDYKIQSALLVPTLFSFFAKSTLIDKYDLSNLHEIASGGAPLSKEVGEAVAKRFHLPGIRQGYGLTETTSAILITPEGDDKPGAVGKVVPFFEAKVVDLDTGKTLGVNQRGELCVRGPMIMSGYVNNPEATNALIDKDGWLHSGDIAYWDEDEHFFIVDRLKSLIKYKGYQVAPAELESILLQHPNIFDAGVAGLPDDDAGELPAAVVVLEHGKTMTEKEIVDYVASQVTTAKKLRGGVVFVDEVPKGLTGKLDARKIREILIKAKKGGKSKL
# Chain of Focal adhesion kinase 1 (Homo sapiens) (Q05397 whole entry, looked up): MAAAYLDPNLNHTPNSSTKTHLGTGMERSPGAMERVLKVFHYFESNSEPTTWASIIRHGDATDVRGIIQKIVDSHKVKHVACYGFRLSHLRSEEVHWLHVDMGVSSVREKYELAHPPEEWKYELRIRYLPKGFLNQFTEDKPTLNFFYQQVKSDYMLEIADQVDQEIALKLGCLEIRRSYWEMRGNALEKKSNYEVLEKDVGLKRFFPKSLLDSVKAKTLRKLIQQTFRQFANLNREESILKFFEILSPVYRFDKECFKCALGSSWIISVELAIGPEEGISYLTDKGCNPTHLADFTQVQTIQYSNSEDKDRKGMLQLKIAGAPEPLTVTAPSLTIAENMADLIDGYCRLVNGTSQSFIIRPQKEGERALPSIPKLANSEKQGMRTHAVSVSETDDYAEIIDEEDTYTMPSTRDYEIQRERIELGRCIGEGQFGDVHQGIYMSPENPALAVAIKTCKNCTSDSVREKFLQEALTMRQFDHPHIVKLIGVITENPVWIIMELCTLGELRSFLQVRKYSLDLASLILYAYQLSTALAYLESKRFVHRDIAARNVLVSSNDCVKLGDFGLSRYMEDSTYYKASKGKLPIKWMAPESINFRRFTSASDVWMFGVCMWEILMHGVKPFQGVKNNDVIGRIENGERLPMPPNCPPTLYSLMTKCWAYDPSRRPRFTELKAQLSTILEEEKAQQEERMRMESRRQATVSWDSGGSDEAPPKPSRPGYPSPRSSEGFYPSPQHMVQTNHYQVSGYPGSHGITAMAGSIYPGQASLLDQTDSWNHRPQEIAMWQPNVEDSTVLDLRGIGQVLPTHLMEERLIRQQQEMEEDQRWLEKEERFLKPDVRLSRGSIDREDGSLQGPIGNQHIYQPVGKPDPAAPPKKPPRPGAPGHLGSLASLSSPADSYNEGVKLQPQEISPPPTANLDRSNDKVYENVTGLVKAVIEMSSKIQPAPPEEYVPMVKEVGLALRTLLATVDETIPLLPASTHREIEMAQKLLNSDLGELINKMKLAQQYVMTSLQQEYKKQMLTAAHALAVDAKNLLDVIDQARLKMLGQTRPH
# Chain of Concanavalin-A (Canavalia ensiformis) (P02866 whole entry, looked up): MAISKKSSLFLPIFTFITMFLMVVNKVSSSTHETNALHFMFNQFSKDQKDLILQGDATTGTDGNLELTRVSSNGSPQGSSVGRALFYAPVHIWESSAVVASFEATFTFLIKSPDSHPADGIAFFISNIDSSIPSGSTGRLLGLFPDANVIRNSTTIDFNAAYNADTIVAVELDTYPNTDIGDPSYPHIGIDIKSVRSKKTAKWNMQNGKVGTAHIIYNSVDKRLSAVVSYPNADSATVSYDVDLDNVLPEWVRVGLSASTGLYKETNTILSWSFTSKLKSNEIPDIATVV
# Chain of Albumin (Bos taurus) (P02769 whole entry, looked up): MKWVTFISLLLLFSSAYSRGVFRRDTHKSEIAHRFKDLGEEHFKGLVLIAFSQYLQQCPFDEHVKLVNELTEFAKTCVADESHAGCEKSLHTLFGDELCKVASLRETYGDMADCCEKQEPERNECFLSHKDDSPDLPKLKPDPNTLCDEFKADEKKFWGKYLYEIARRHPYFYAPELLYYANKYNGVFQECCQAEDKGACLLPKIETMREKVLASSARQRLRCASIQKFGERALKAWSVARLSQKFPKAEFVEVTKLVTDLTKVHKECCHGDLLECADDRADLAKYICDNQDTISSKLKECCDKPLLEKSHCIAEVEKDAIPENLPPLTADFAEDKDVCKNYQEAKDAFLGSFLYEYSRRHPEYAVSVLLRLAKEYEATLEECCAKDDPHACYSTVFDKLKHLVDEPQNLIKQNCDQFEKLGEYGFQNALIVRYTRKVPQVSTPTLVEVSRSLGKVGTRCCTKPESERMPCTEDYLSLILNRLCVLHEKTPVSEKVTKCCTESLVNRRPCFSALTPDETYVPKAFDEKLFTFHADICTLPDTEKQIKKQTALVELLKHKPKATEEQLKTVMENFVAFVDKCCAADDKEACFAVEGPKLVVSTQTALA
# Chain of Follistatin (Homo sapiens) (P19883 whole entry, looked up): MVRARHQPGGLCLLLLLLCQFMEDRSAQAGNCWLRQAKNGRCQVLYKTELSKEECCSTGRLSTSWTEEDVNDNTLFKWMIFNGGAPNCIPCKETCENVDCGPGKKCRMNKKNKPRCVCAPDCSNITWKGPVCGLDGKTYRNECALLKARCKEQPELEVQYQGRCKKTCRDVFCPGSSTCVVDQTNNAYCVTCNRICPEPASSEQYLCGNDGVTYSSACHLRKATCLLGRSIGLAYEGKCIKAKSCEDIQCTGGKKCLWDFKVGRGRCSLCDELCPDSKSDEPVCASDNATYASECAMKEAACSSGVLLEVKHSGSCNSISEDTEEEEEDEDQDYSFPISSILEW
# Chain of Fibroblast growth factor 2 (Homo sapiens) (P09038 whole entry, looked up): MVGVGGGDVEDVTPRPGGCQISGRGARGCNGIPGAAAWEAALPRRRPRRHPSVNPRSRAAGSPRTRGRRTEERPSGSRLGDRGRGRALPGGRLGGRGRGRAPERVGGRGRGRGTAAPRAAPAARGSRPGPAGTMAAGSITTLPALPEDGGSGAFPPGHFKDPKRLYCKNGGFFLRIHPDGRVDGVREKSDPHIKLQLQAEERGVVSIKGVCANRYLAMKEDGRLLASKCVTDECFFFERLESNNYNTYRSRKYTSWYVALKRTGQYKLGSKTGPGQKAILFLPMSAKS
Compound,composite z-score (Albumin (Bos taurus)),composite Z-score [1],composite z-score [2],composite z-score [3],composite z-score [4],composite z-score [5],composite z-score [6],composite z-score (Sam68 (KHDRBS1)),composite z-score [7],composite z-score [8],composite z-score [9],composite z-score [10],composite z-score [11],composite z-score [12],composite z-score [13],composite z-score [14],z-score [15],composite z-score (Lefty1),composite z-score [16],z-score [17]
COC(=O)[C@H](C)NC(=O)CC=C[C@@H](C)[C@@H]1C=C[C@H](O)[C@@H](CO)O1,-0.453,-0.0756 (inactive),-0.0932,-0.237,-0.114,-0.346,-0.0681,0.457,1.33,-0.174,0.0816,0.228,-0.118,-0.0588,1.14,1,-0.142,1.39,-0.28,0.374 (inactive)
CCN1C(=O)[C@H]2[C@H]3[C@H](O)[C@H](O)CC(=NOC[C@@H](O)COCc4ccco4)[C@H]3CC[C@H]2C1=O,0.532,0.525 (inactive),-0.18,-0.16,0.093,-0.303,0.0965,0.971,1.5,-1.26,-1.13,-0.516,0.0699,-0.554,1.39,1.66,0.0801,1.55,-0.976,-0.941 (inactive)
CCOC(=O)CCN1C(=O)[C@H]2[C@H]3[C@H](O)[C@H](O)CC(=NO[C@@H]4O[C@H](CO)[C@@H](O)[C@H](O)[C@H]4O)[C@@H]3CC[C@H]2C1=O,0.83,0.397 (inactive),0.207,-0.0698,0.381,0.279,-0.0046,1.3,1.04,0.322,0.818,1.12,0.118,0.854,1.22,1.22,-0.102,1.4,0.829,-0.115 (inactive)
CCN1C(=O)[C@H]2[C@H]3[C@H](O)[C@H](O)CC(=NOCC[C@@H]4C=C[C@H](OC(C)=O)[C@@H](COC(C)=O)O4)[C@@H]3CC[C@H]2C1=O,0.541,0.501 (inactive),-0.149,-0.12,0.385,0.305,0.256,0.214,0.63,0.544,0.535,0.311,0.39,0.936,0.472,0.419,-0.812,0.298,0.97,0.838 (inactive)
CC(C)(C)N1C(=O)[C@H]2[C@H]3[C@H](O)[C@H](O)CC(=NOC[C@@H](O)COCc4ccco4)[C@@H]3CC[C@H]2C1=O,0.617,0.103 (inactive),-0.0311,-0.0984,-0.129,0.0171,0.227,-0.254,0.107,0.506,-0.329,-0.451,-0.0584,0.961,-0.396,-0.0677,-0.521,-0.211,0.915,-0.124 (inactive)
CC(=O)OC[C@H]1O[C@H](CCON=C(C)C)C=C[C@@H]1OC(C)=O,0.123,-0.0706 (inactive),-0.0362,-0.0651,-0.177,-0.308,-0.0375,-0.406,0.445,0.186,1.56,-0.33,0.115,0.0586,0.521,0.247,0.0315,0.377,-0.178,0.654 (inactive)
CC1(C)O[C@H]2O[C@H]([C@H](O)CON=C3[C@H]4CCn5c(=O)n(-c6ccccc6)c(=O)n5[C@H]4[C@H](O)[C@@H]4O[C@H]34)[C@H](O)[C@H]2O1,0.661,-0.171 (inactive),-0.342,-0.105,-0.195,-0.337,-0.0336,-0.773,0.19,0.444,0.455,-0.282,-0.282,0.0946,0.154,0.947,-0.994,0.222,0.0136,0.0158 (inactive)
CCN1C(=O)[C@H]2[C@H]3[C@H](O)[C@H](O)CC(=NNC(=O)OCc4ccccc4)[C@@H]3CC[C@H]2C1=O,0.489,-0.45 (inactive),-0.0647,-0.14,-0.289,0.917,-0.314,-0.327,-0.0079,0.145,0.545,-0.513,-0.116,0.315,0.0633,-0.0789,0.207,0.066,0.128,0.248 (inactive)
CCCNC(=O)OC[C@H]1O[C@H](CCON=C2c3cc(OC)ccc3O[C@H](c3cccc(OC)c3)[C@H]2O)C=C[C@@H]1Oc1ccc(OC)cc1,0.491,3.22 (inactive),0.219,0.0889,0.137,1.24,0.812,0.956,0.366,0.493,2.07,0.824,0.222,0.618,0.418,1.11,1.2,0.292,0.228,0.652 (inactive)
COC(=O)[C@@H]1CC[C@H](C)[C@@H](c2ccc(Br)cc2)N1C[C@@H](O)CN=[N+]=[N-],-0.236,-0.509 (inactive),0.0016,-0.18,-0.0121,0.23,0.546,0.56,0.401,-0.0032,0.215,-0.0633,-0.0902,0.128,0.4,0.4,-0.822,0.45,-0.0107,0.0386 (inactive)
C#CCCCON=C1C[C@@H](O)[C@@H](O)[C@@H]2[C@@H]3C(=O)N(C4CCCCC4)C(=O)[C@@H]3CC[C@@H]12,0.42,0.0436 (inactive),-0.11,-0.129,0.621,0.65,0.172,-0.513,0.422,0.335,0.16,0.256,0.394,0.486,0.513,0.0704,-0.404,0.363,0.329,-0.0138 (inactive)
